The record followed here is PubChem BioAssay (NCI).

The panel holds about 83,000 compounds, 20% with a hit somewhere; the sample as a whole holds those more often.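 Note: values are percent growth. 100 is the growth of untreated cells, values between 100 and 0 indicate rising inhibition; between -100 and 0 indicates cell death.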 Unmarked numbers belong to inactive results. The source made the active and inactive calls. How the source made its calls: active means growth percent below 10; inactive means the rest.

Among the test systems are HT29 colon; SNB-75 CNS; SNB-19 CNS; U251 CNS; PC-3 prostate; SK-MEL-5 melanoma; UACC-62 melanoma; LOX IMVI melanoma; SK-MEL-28 melanoma; SK-MEL-2 melanoma; EKVX NSCLC; SN12C renal; UO-31 renal; TK-10 renal; ACHN renal; A498 renal; CCRF-CEM leukemia; MOLT-4 leukemia; SR leukemia; CAKI-1 renal.
What all share (assay): NCI-60 one-dose screen, 48 h (100 = growth as untreated, 0 = no growth, -100 = all killed)
Details in all cases: 10 µM

Consider `CCCCOc1ccc(NC(=O)Nc2nnc(C)s2)cc1`, for which the growth is 99.4% with HT29 colon; 105% in the assay on SNB-75 CNS; 98.2% with SNB-19 CNS; 93.2% with U251 CNS; 92.5% in the assay on PC-3 prostate; 102% in the assay with SK-MEL-5 melanoma. For the same compound, the growth with UACC-62 melanoma is 82.5%; with LOX IMVI melanoma, 78.9%; in the assay with SK-MEL-28 melanoma, 106%; with SK-MEL-2 melanoma it was 105%; with EKVX NSCLC, 99.6%; in the assay on SN12C renal, 93.3%. Further, the growth with UO-31 renal is 87%; in the assay with TK-10 renal it was 118%; with ACHN renal, 94.5%; with A498 renal, 108%; in the assay with CCRF-CEM leukemia, 72.9%; in the assay with MOLT-4 leukemia it was 90.4%. Besides, the growth in the assay with SR leukemia is 101%.
Consider `COc1ccc2c(c1)-c1c(c3cc(OC)ccc3n(CCN(C)C)c1=O)C2=O`, for which the growth is -63.4% (active) with HT29 colon; -3.22% (active) with SNB-75 CNS; 32.4% with SNB-19 CNS; 20.3% in the assay on U251 CNS; 21.5% in the assay on PC-3 prostate; 11.7% with SK-MEL-5 melanoma. In addition, the growth in the assay on UACC-62 melanoma was 36.9%; with LOX IMVI melanoma it was -67.9% (active); with SK-MEL-28 melanoma, 41.3%; in the assay on SK-MEL-2 melanoma, 14.4%; with EKVX NSCLC, 34.5%; in the assay with SN12C renal, 24.6%. Further, the growth in the assay on UO-31 renal was -24.7% (active); in the assay on TK-10 renal, -2.26% (active); in the assay with ACHN renal, 8.27% (active); in the assay with A498 renal, 48.6%; in the assay on CCRF-CEM leukemia, 3.78% (active); in the assay with MOLT-4 leukemia, 1.5% (active). In addition, in the assay on SR leukemia, the growth was -12.4% (active).
Turning to `O=C(N/N=C\c1cc(Cl)ccc1[N+](=O)[O-])c1ccco1`, the growth in the assay on HT29 colon was 107%; with SNB-75 CNS it was 96%; with SNB-19 CNS, 102%; in the assay on U251 CNS, 97.4%; in the assay with PC-3 prostate it was 100%; in the assay on SK-MEL-5 melanoma, 111%. Moreover, the growth was 101% in the assay with UACC-62 melanoma; 103% in the assay with LOX IMVI melanoma; 110% with SK-MEL-28 melanoma; 117% in the assay with SK-MEL-2 melanoma; 106% with EKVX NSCLC; 99.8% with SN12C renal. Also, the growth is 104% in the assay with UO-31 renal; 128% in the assay on TK-10 renal; 105% in the assay on ACHN renal; 89.5% in the assay on CAKI-1 renal; 102% in the assay on CCRF-CEM leukemia; 93.6% with MOLT-4 leukemia. In the assay on SR leukemia, the growth was 123%.
Regarding `CN1CCC(CNc2cc(C3(C(=O)Nc4cc(C(=O)Nc5ccc(Cl)c(C(F)(F)F)c5)ccc4F)CC3)ncn2)CC1`, the growth was -26.6% (active) in the assay on HT29 colon; 23.1% in the assay with SNB-75 CNS; -34.1% (active) in the assay with SNB-19 CNS; -37.5% (active) with U251 CNS; -23% (active) in the assay with PC-3 prostate; -95.4% (active) in the assay on SK-MEL-5 melanoma. Besides, the growth with UACC-62 melanoma was 32.9%; in the assay on LOX IMVI melanoma, -74.2% (active); with SK-MEL-28 melanoma, -54.7% (active); in the assay on SK-MEL-2 melanoma, -57.2% (active); in the assay on EKVX NSCLC, 46.7%; with SN12C renal, 78.8%. The growth is 7.95% (active) in the assay on UO-31 renal; 84.5% in the assay on TK-10 renal; 20.1% in the assay on ACHN renal; 96% in the assay with A498 renal; -23.9% (active) in the assay with CCRF-CEM leukemia; -37.5% (active) with MOLT-4 leukemia. Further, the growth in the assay on SR leukemia is -26.7% (active).
Turning to `Cc1ccc(NC(=O)Nc2c(Cl)cccc2Cl)cn1`, the growth was 130% in the assay with HT29 colon; 92.1% with SNB-75 CNS; 102% in the assay on SNB-19 CNS; 89.8% with U251 CNS; 83.8% in the assay with PC-3 prostate; 87.1% with SK-MEL-5 melanoma. In addition, the growth in the assay on UACC-62 melanoma was 78.7%; with LOX IMVI melanoma it was 101%; with SK-MEL-28 melanoma, 130%; with SK-MEL-2 melanoma it was 91.4%; in the assay with EKVX NSCLC, 58.8%; in the assay on SN12C renal, 105%. The growth in the assay on UO-31 renal was 72.1%; in the assay with TK-10 renal it was 128%; in the assay on ACHN renal, 95.5%; in the assay on A498 renal it was 106%; in the assay on CCRF-CEM leukemia it was 69.5%; in the assay on MOLT-4 leukemia it was 86.9%. In addition, the growth in the assay on SR leukemia was 59.1%.
On to `COc1cc2c(cc1OCCCCCCN1CCN(CC(=O)Nc3ccc(Cl)cc3C(=O)c3ccccc3Cl)CC1)N=CC1CCCN1C2=O` (centres undefined), for which the growth in the assay on HT29 colon was -56.8% (active); in the assay with SNB-75 CNS, -84.5% (active); in the assay with SNB-19 CNS it was -77.7% (active); with U251 CNS it was -100% (active); with PC-3 prostate it was -100% (active); in the assay on SK-MEL-5 melanoma, -100% (active). Moreover, the growth in the assay with UACC-62 melanoma was -98.7% (active); with LOX IMVI melanoma, -93.9% (active); in the assay with SK-MEL-28 melanoma, -85.8% (active); in the assay with SK-MEL-2 melanoma, -69.6% (active); in the assay with EKVX NSCLC, -93.2% (active); in the assay with SN12C renal, -90.2% (active). Besides, the growth was -98.8% (active) in the assay on TK-10 renal; -100% (active) in the assay with ACHN renal; -98.8% (active) in the assay with CAKI-1 renal; -66.3% (active) in the assay on CCRF-CEM leukemia; -64% (active) with MOLT-4 leukemia; -70.2% (active) in the assay on SR leukemia.
With `CCN(CC)CCOc1nc2ccccc2c2c1-c1ccc(OC)cc1C2=O`, the growth was -12.9% (active) in the assay with HT29 colon; 1.69% (active) in the assay on SNB-75 CNS; 24.6% with SNB-19 CNS; -10.8% (active) with U251 CNS; 7.51% (active) in the assay on PC-3 prostate; -84% (active) with SK-MEL-5 melanoma. Further, the growth in the assay with UACC-62 melanoma was 8.63% (active); in the assay with LOX IMVI melanoma it was -47.2% (active); in the assay with SK-MEL-28 melanoma, 4.25% (active); with SK-MEL-2 melanoma, -2.62% (active); in the assay with EKVX NSCLC, 16%; in the assay with SN12C renal, 18.1%. Also, the growth was -53.3% (active) in the assay on UO-31 renal; -1.29% (active) with TK-10 renal; -28.6% (active) in the assay with CAKI-1 renal; 39.9% with A498 renal; 4.01% (active) in the assay on CCRF-CEM leukemia; -2.16% (active) in the assay with MOLT-4 leukemia. The growth in the assay with SR leukemia was -8.96% (active).
In the case of `CCCCCCCCCCCCCCCCN(C(C)c1ccccc1)S(=O)(=O)c1ccc(OC)c(N)c1` (centres undefined), the growth in the assay with HT29 colon is 100%; in the assay on SNB-75 CNS it was 91.5%; in the assay on SNB-19 CNS, 120%; with U251 CNS, 100%; with PC-3 prostate it was 101%; in the assay on SK-MEL-5 melanoma, 109%. Besides, the growth is 103% in the assay on UACC-62 melanoma; 91.7% in the assay on LOX IMVI melanoma; 109% in the assay with SK-MEL-28 melanoma; 120% in the assay with SK-MEL-2 melanoma; 114% with EKVX NSCLC; 118% in the assay with SN12C renal. The growth was 89.2% in the assay on UO-31 renal; 122% in the assay on TK-10 renal; 96.5% in the assay on CAKI-1 renal; 123% with A498 renal; 97.5% in the assay with CCRF-CEM leukemia; 98.8% in the assay with MOLT-4 leukemia. For the same compound, the growth with SR leukemia is 94.2%.
For `O=C1N=NC2=C1c1c3ccccc3c(O)n1CC2`, the growth in the assay on HT29 colon is 103%; in the assay on SNB-75 CNS it was 103%; in the assay on SNB-19 CNS it was 96.3%; with U251 CNS it was 105%; in the assay with PC-3 prostate, 86.2%; in the assay on SK-MEL-5 melanoma, 112%. For the same compound, the growth with UACC-62 melanoma was 96.4%; in the assay with LOX IMVI melanoma, 105%; with SK-MEL-28 melanoma, 108%; in the assay on SK-MEL-2 melanoma it was 110%; in the assay with EKVX NSCLC, 96.1%; in the assay on SN12C renal, 105%. Moreover, the growth in the assay with UO-31 renal is 90%; with TK-10 renal, 104%; in the assay on A498 renal, 94.9%; with CCRF-CEM leukemia it was 97.1%; in the assay on MOLT-4 leukemia, 104%; in the assay with SR leukemia, 103%.
